Test results as given in PubChem BioAssay (Tox21).
Records with an inconclusive call do not appear. The source made the active and inactive calls. Unless noted, calls follow the shape of the dose curve; as a rule, active = well fitted curve in the direction sought with a large enough effect in the repeat runs; inconclusive = weak or mixed curves; inactive = no such curve, though single readings can be large; an effect the other way counts as inactive or inconclusive.

Experiments:
[1] = qHTS assay to identify small molecule antagonists of the sonic hedgehog signaling (Shh) pathway (AID 1259369; calls by dose curve; also: nearly all actives have a fitted effect of over 45% in size)
How it was run: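 Read-out is luminescence from a firefly luciferase gene controlled by the Gli1 response element, in 3T3Gli1-Luc cells pre-incubated 4hr then exposed to compounds and conditioned medium for 24hr.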

[2] = molecular target: Estrogen receptor beta (Homo sapiens) (UniProt Q92731); test: qHTS assay to identify small molecule antagonists of the estrogen receptor beta (ER-beta) signaling pathway (AID 1259378; active = well fitted inhibition curve with a large enough effect in the signal ratio in the repeat runs, not every such curve was filed as active; the % refers to the signal ratio)
How it was run: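 Antagonist mode: compounds added to beta-lactamase reporter HEK293T ER-beta-UAS cells stimulated with E2 (1nM final), 16 hr at 37C. LiveBLAzer B/G FRET substrate, 2 hours room temperature, fluorescence read-out.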

[3] = qHTS assay to identify small molecule agonists of the androgen receptor (AR) signaling pathway in the presence of an antagonist - cell viability counter screen (AID 1259379);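 also: MDA-kb2 human breast cancer cells carrying an MMTV luciferase reporter; series mostly up to about 92 µM; nearly all actives have a fitted effect of over 25% in size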
How it was run: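 Each compound was tested at 15 concentrations on MDA-kb2 cells in the presence of 3.0uM nilutamide. Viability was measured by CellTiter-Fluor fluorescence after a 16 hr incubation at 37C in a CO2-free atmosphere.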

[4] = qHTS assay to identify small molecule agonists of the estrogen receptor beta (ER-beta) signaling pathway - cell viability counter screen (AID 1259380); also: nearly all actives have a fitted effect of over 30% in size
How it was run: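 Compounds dissolved in DMSO were pin-transferred onto ER-beta-UAS-bla HEK293T cells that had settled 6 hr, and exposure ran 16 hr at 37C. Following the reporter read, CellTiter-Glo luminescence after 30 min at room temperature indicated cytotoxicity.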

[5] = qHTS assay to identify small molecule antagonists of the estrogen receptor beta (ER-beta) signaling pathway - cell viability counter screen (AID 1259382);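 also: HEK293T cells carrying ER-beta-UAS-bla reporter stimulated with estradiol; series mostly up to about 92 µM; nearly all actives have a fitted effect of over 55% in size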
How it was run: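 CellTiter-Glo ATP luminescence measured after the LiveBLAzer read in the same wells; ER-beta-UAS-bla HEK293T cells, 16 hr compound treatment with 1nM 17-beta-estradiol agonist at 37C, 5% CO2.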

[6] = qHTS assay to identify small molecule agonists or antagonists of the thyroid stimulating hormone receptor (TSHR) signaling pathway - wild type cell line counter screen (AID 1259384; calls by dose curve)
How it was run: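 Counter screen in untransfected Hek293: compounds (15-point titration, triplicate) plus phosphodiesterase inhibitor Ro20-1724 added after 18 h plating; 30 min RT. Intracellular cAMP via competitive d2/cryptate immunoassay, 1 h incubation.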

[7] = molecular target: Progesterone receptor (Homo sapiens) (UniProt P06401); test: qHTS assay to identify small molecule agonists of the progesterone receptor (PR) signaling pathway (AID 1346784; calls by dose curve; also: nearly all actives have a fitted effect of over 30% in size)
How it was run: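 Cells (PR-UAS-bla HEK 293T, GripTite) were plated in assay medium containing 2% charcoal-stripped FBS and incubated 6 hr. Test compounds in DMSO were added for 16 hr at 37C. FRET substrate was then loaded for 2 hr at room temperature before fluorescence reading.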

[8] = molecular target: Progesterone receptor (Homo sapiens) (UniProt P06401); test: qHTS assay to identify small molecule antagonists of the progesterone receptor (PR) signaling pathway (AID 1346795; active = well fitted inhibition curve with a large enough effect in the signal ratio in the repeat runs, not every such curve was filed as active; the % refers to the signal ratio)
How it was run: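 Antagonist mode: compounds tested against 1 nM (final) promegestone stimulation in HEK293T cells expressing PR-UAS-bla reporter, 16 hr at 37C, 5% CO2; beta-lactamase activity detected via B/G FRET substrate after 2 hr at room temperature.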

[9] = qHTS assay to identify small molecule antagonists of the progesterone receptor (PR) signaling pathway - cell viability counter screen (AID 1346798); also: series mostly up to about 92 µM; nearly all actives have a fitted effect of over 50% in size
How it was run: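 Counter screen for cytotoxicity: viability of PR-UAS-bla HEK293T cells was measured with CellTiter-Glo luminescence following 16 hr compound exposure in the presence of R5020.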

[10] = qHTS assay to identify small molecule agonists of the progesterone receptor (PR) signaling pathway - cell viability counter screen (AID 1346799; calls by dose curve; also: nearly all actives have a fitted effect of over 45% in size)
How it was run: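 Cells (PR-UAS-bla HEK293T) are plated at 3,000/well in 2% charcoal-stripped FBS medium, rested 6 hr, dosed and incubated 16 hr at 37C. CellTiter-Glo is then added and luminescence measured after 30 min at room temperature.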

[11] = qHTS assay to identify small molecule antagonists of the TGF-beta/Smad signaling pathway - cell viability counter screen (AID 1346824); also: nearly all actives have a fitted effect of over 50% in size
How it was run: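 Cytotoxicity counter-screen run in the same wells as the beta-lactamase Smad reporter read: CellTiter-Glo luminescence after 30 min at room temperature. HEK 293T SBE-bla cells had 5 hr compound exposure at 37 C with TGF-beta1 (0.25 ng/mL stock).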

[12] = qHTS assay to identify small molecule agonists of the TGF-beta/Smad signaling pathway - cell viability counter screen (AID 1346829); also: top concentration of the series differs between compounds; nearly all actives have a fitted effect of over 45% in size
How it was run: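 Cytotoxicity counter screen: CellTiter-Glo luminescence (30 min, room temperature) measured in the SBE-bla HEK 293T reporter wells after 5 hr compound treatment at 37 C and the 2 hr substrate step.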

[13] = qHTS assay to identify small molecule agonists of the TGF-beta/Smad signaling pathway (AID 1346859; active = well fitted activation curve with a large enough effect in the signal ratio in the repeat runs, not every such curve was filed as active; the % refers to the signal ratio; also: series mostly up to about 77 µM)
How it was run: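 Reporter line: HEK 293T with stably integrated SBE-controlled beta-lactamase. Compound exposure lasts 5 hr at 37 C and 5% CO2; substrate loading follows for 2 hr at room temperature, with emission read at 460 and 530 nm.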

[14] = molecular target: Estrogen receptor (Homo sapiens) (UniProt P03372); test: qHTS assay to identify small molecule agonists of the estrogen receptor alpha (ER-alpha) signaling pathway in the presence of an antagonist (AID 1259383; calls by dose curve; also: top concentration of the series differs between compounds; nearly all actives have a fitted effect of over 15% in size)
How it was run: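 Luminescent ERE-luciferase reporter, VM7Luc4E2 cells (endogenous ER-alpha); 10.0nM ICI-182,780 final; 15-point compound titration; 22hr at 37C; ONE-Glo, 30min RT.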

[15] = molecular target: Thyrotropin receptor (Homo sapiens) (UniProt P16473); test: qHTS assay to identify small molecule antagonists of the thyroid stimulating hormone receptor (TSHR) signaling pathway (AID 1259385; calls by dose curve; also: nearly all actives have a fitted effect of over 20% in size)
How it was run: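 Antagonist mode: compound-treated TSHR-expressing HEK293 cells were stimulated with 1.5 ng/mL TSH (final) in presence of Ro20-1724 for 30 min at RT. HTRF cAMP detection after 1 h; each compound tested at 15 concentrations, triplicate.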

[16] = molecular target: Thyrotropin-releasing hormone receptor (Homo sapiens) (UniProt P34981); test: qHTS assay to identify small molecule antagonists of the thyrotropin-releasing hormone receptor (TRHR) signaling pathway (AID 1346877; active = well fitted inhibition curve with a large enough effect in the repeat runs, not every such curve was filed as active; also: series mostly up to about 51 µM)
How it was run: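 Calcium signal in dye-loaded TRHR/HEK293 cells; compounds added 5 min before TRH (1 nM final); fluorescence monitored 3 min at 1 s steps.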

[17] = molecular target: Thyrotropin-releasing hormone receptor (Homo sapiens) (UniProt P34981); test: qHTS assay to identify small molecule agonists of the thyrotropin-releasing hormone receptor (TRHR) signaling pathway (AID 1346891; calls by dose curve;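 also: HEK293 cells expressing TRHR with calcium dye readout; series mostly up to about 58 µM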)
How it was run: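 Cells: TRHR-Hek293, seeded and incubated 18 h. Dye loading: 2 h at 37 °C. Compound added from DMSO stock by pin tool. Read-out: kinetic calcium fluorescence over 3 min.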

[18] = qHTS assay to identify small molecule agonists of the estrogen receptor alpha (ER-alpha) signaling pathway in the presence of an antagonist - cell viability counter screen (AID 1259386);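 also: series mostly up to about 92 µM; cells exposed to compounds for 22 h at 37 °C before the viability read; nearly all actives have a fitted effect of over 30% in size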
How it was run: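 Using estrogen-depleted VM7Luc4E2 cells, the 15-concentration compound series was applied together with 10.0nM ICI-182,780 and incubated 22hr at 37C/5% CO2. Cell viability was then scored by CellTiter-Fluor.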

[19] = molecular target: Androgen receptor (Homo sapiens) (UniProt P10275); test: qHTS assay to identify small molecule agonists of the androgen receptor (AR) signaling pathway in the presence of an antagonist (AID 1259381; calls by dose curve; also: nearly all actives have a fitted effect of over 15% in size)
How it was run: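 Plated MDA-kb2 cells (3,000/well) were pre-incubated 5hr, given nilutamide (3.0uM final) or buffer, then dosed with compounds in DMSO at 15 concentrations. Luciferase activity was quantified by luminescence after 16hr at 37C.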
% is scaled to controls: 0 for no effect and ±100 for the full control effect.

Sequence of Thyrotropin-releasing hormone receptor (Homo sapiens) (P34981 whole entry, looked up): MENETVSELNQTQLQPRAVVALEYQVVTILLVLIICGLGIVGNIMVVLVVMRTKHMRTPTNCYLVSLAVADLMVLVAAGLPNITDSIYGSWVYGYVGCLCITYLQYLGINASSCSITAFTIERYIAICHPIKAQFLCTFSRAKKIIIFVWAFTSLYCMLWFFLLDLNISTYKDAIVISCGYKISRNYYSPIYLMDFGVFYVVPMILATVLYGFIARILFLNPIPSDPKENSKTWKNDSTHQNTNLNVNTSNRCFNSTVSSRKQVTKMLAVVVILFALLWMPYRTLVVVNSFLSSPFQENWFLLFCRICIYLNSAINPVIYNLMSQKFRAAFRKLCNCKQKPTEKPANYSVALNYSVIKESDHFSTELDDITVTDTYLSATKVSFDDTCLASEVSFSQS
Sequence of Progesterone receptor (Homo sapiens) (P06401 whole entry, looked up): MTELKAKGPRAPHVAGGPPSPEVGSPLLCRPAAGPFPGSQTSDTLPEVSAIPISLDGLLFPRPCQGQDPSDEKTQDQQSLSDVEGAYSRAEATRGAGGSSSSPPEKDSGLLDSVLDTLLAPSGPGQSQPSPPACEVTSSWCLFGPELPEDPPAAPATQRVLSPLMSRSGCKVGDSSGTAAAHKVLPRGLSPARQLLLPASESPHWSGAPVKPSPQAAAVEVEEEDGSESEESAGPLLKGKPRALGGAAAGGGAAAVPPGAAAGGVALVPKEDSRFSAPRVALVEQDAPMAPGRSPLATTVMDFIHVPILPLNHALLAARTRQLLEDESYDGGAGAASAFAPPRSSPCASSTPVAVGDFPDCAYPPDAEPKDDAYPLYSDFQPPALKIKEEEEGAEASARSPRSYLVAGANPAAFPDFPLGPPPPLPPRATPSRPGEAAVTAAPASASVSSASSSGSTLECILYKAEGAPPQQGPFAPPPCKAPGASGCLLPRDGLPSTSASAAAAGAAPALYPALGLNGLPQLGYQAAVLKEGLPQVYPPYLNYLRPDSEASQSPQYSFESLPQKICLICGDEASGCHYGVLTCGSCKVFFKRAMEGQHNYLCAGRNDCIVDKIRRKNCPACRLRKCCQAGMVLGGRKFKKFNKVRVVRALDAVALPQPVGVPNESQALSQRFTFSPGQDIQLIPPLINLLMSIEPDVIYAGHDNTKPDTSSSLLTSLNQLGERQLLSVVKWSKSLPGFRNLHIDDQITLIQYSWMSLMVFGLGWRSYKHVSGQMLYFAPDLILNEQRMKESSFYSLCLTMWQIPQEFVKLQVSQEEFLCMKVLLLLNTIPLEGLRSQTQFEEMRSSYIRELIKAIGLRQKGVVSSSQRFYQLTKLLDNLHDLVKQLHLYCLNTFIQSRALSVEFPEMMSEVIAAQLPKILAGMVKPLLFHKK
Sequence of Estrogen receptor (Homo sapiens) (P03372 whole entry, looked up): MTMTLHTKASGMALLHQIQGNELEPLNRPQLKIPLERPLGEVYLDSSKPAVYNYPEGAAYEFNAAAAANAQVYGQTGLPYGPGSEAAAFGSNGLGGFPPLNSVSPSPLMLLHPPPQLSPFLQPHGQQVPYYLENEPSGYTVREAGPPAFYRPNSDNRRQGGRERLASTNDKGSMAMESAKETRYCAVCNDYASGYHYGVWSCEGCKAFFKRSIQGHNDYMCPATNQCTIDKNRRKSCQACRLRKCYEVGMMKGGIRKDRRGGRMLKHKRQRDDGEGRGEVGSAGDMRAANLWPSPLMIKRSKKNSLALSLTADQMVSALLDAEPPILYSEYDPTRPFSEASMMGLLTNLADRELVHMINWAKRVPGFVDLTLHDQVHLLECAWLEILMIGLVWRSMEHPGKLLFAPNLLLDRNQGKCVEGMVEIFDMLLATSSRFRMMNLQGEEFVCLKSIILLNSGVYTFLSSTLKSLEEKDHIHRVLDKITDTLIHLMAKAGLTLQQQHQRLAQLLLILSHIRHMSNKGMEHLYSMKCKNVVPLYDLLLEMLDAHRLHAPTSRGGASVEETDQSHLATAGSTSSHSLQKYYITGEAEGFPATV
Sequence of Estrogen receptor beta (Homo sapiens) (Q92731 whole entry, looked up): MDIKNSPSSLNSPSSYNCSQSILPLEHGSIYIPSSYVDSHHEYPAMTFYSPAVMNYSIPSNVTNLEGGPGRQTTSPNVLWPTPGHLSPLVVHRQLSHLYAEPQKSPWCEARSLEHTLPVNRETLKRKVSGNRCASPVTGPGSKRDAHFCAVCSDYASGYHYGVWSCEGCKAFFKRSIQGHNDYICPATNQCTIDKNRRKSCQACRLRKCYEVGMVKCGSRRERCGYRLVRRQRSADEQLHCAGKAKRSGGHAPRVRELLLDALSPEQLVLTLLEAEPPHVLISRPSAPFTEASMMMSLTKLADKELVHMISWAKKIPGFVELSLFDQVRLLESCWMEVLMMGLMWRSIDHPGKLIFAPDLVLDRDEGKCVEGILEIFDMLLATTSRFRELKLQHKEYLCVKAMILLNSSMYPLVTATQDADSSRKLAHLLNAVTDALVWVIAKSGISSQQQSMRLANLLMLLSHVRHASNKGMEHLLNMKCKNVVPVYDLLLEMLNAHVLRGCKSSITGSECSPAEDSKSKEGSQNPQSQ
Sequence of Thyrotropin receptor (Homo sapiens) (P16473 whole entry, looked up): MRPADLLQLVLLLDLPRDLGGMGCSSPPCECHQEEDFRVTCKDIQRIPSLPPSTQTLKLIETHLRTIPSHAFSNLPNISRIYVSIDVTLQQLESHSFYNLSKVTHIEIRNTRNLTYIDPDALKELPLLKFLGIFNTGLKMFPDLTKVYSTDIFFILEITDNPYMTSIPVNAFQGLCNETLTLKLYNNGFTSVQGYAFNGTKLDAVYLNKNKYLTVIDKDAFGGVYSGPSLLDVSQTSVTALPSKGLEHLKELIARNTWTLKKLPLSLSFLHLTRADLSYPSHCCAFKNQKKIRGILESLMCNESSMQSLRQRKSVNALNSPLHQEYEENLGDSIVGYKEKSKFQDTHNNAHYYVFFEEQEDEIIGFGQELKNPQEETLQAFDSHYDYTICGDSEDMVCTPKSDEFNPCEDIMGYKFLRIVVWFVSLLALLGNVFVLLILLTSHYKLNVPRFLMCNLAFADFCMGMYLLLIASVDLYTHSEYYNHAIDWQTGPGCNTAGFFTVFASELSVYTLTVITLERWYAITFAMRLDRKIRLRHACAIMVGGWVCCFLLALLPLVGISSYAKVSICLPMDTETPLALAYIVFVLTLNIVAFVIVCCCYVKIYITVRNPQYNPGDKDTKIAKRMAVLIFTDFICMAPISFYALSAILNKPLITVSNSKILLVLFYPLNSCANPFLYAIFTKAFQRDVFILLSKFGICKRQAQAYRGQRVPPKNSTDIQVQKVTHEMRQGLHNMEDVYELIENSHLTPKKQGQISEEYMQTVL
Sequence of Androgen receptor (Homo sapiens) (P10275 whole entry, looked up): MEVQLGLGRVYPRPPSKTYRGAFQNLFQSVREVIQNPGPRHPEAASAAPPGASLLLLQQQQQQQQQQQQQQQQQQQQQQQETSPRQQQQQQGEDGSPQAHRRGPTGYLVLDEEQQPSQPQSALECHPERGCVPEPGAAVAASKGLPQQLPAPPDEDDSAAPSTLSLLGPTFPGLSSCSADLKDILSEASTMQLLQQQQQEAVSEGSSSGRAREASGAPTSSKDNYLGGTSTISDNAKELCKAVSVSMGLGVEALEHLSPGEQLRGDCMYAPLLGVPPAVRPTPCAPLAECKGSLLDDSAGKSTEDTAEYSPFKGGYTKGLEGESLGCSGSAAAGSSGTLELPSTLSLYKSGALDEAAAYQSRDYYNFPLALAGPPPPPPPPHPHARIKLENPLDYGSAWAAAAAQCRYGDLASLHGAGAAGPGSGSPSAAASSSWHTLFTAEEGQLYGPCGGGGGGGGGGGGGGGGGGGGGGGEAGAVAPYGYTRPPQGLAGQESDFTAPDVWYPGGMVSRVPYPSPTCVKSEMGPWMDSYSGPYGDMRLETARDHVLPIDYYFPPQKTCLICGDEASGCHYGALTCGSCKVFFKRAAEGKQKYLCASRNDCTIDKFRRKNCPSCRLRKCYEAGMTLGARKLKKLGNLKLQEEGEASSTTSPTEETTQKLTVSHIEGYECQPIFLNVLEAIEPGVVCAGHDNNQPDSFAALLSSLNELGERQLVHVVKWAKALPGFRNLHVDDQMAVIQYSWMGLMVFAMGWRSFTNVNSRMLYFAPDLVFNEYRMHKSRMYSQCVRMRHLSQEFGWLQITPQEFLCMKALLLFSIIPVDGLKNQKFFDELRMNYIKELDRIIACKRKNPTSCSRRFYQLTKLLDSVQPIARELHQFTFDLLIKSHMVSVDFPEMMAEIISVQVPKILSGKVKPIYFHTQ

Cc1ccc(C(C)C)cc1O
inactive: Potency [1] | Potency [2] | Potency [3] | Potency [4] | outcome [5] | outcome [6] | Potency [7] | Potency [8] | Potency [9] | Potency [10] | outcome [11] | outcome [12] | outcome [13]

COc1ccc(Nc2ccc(OC)cc2)cc1
inactive: Potency [1] | Potency [2] | outcome [5] | Potency [14] | outcome [6] | Potency [15] | Potency [7] | outcome [11] | outcome [13] | outcome [16] | Potency [17]

CCCc1c2oc(C(=O)O)cc(=O)c2cc2c(=O)cc(C(=O)O)n(CC)c12
inactive: Potency [1] | Potency [3] | Potency [4] | outcome [5] | Potency [14] | outcome [6] | Potency [15] | Potency [18] | Potency [7] | Potency [8] | Potency [9] | outcome [11] | outcome [12] | outcome [13]

COC(=O)c1ccc(OC)cc1
inactive: Potency [1] | Potency [2] | Potency [3] | Potency [4] | outcome [5] | outcome [6] | Potency [15] | Potency [18] | Potency [7] | Potency [8] | Potency [10] | outcome [11] | outcome [12] | outcome [13] | outcome [16] | Potency [17]

COc1ccccc1OCC(O)COC(N)=O (stereo not drawn)
inactive: Potency [1] | Potency [3] | Potency [4] | outcome [5] | Potency [14] | outcome [6] | Potency [15] | Potency [18] | Potency [7] | Potency [9] | Potency [10] | outcome [11] | outcome [12] | outcome [13] | outcome [16] | Potency [17]

C[C@@H]1CN(c2c(F)c(F)c3c(=O)c(C(=O)O)cn(C4CC4)c3c2F)C[C@H](C)N1
inactive: activity change, negative = inhibition [1] 7.04% [at 19 µM] | activity change, negative = cytotoxicity [3] 1.23% [at 19 µM] | activity change, negative = cytotoxicity [4] -0.431% [at 19 µM] | Potency [19] | activity change, negative = cytotoxicity [5] 0.873% [at 19 µM] | activation [14] -0.582% [at 19 µM] | cAMP activity change [6] -0.3% [at 18.9 µM] | activity change, negative = inhibition [15] -7.61% [at 19 µM] | activation [7] 4.11% [at 19 µM] | activity change, negative = inhibition [8] 6.07% [at 18.9 µM] | Potency [9] | viability change, negative = cytotoxic [11] 0.903% [at 15.8 µM] | activity change, negative = cytotoxicity [12] -0.146% [at 15.8 µM] | activation [13] -1.32% [at 15.8 µM] | activity, negative = inhibition [16] -3.72% [at 10.5 µM] | activation [17] 0.0488% [at 11.8 µM]

C=Cc1ccccc1
inactive: Potency [1] | Potency [2] | Potency [3] | Potency [4] | outcome [5] | Potency [14] | Potency [18] | Potency [8] | Potency [9] | Potency [10] | outcome [12] | outcome [13]
